This note sets out measurements from the supplement of paper PMC9262897, “Low-cost anti-mycobacterial drug discovery using engineered E. coli” (Nature Communications, 2022).

Structures can show the parent of a compound that is named as a salt. ± gives the standard deviation of the averaged measurements.

Holding throughout (assay): growth (OD600 after 10 h); higher = more growth (less inhibition)
The subject of experiment [1] is E. coli TESEC Alr+ wild-type control. Conditions: compound 0.1 mM; raw OD600 reference: median of DMSO wells 0.241, cell-free background 0.041. On the procedure: (§1)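 TESEC Mtb Alr E. coli, or the Alr+ wild-type control, in 384-well plates with Prestwick library compounds at 0.1 mM and 1% DMSO, across arabinose induction levels of 1E3 to 1E7 nM. Growth is read as OD600 after 10 h at 37 °C in triplicate biological replicates.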

For experiment [2], the system named is E. coli TESEC Mtb Alr. Conditions: compound 0.1 mM. As to the method: as §1
In the next experiment the test system is E. coli TESEC Mtb Asd. The settings on record: compound 0.1 mM. On the procedure:
(§2)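 TESEC E. coli strains in which the native enzyme is deleted and replaced by arabinose-inducible Mtb Asd, DapB, CysH or TrpD, each grown in its selective medium. Strains were screened against the Prestwick library at 0.1 mM and 1% DMSO in 384-well format at low and high arabinose induction. Growth is read as OD600 after 10 h in triplicate.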

Another experiment deals with E. coli TESEC Mtb DapB. The settings on record: compound 0.1 mM. On the procedure:
as §2

Experiment [3] deals with E. coli TESEC Alr+ wild-type control. Conditions: compound 0.1 mM; raw OD600 reference: median of DMSO wells 0.49, cell-free background 0.052. As to the method:
(§3)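 TESEC Mtb Alr E. coli (ΔaraC ΔtolC ΔentC Δalr ΔdadX, arabinose-inducible Mtb Alr) or the Alr+ wild-type control strain, grown in defined M9-fructose medium without D-alanine in 96-well plates with Prestwick library compounds at 0.1 mM and 1% DMSO. Low Alr induction is 0.1 µM arabinose and high induction is 10 mM arabinose.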

Experiment [4] deals with E. coli TESEC Mtb Alr. The settings on record: compound 0.1 mM. On the procedure: as §3
This is another data set of the same source.

Where [5] appears, read: arabinose 1000 nM, raw OD600 reference: median of DMSO wells 0.294, cell-free background 0.041.
Where [6] appears, read: arabinose 10000 nM, raw OD600 reference: median of DMSO wells 0.264, cell-free background 0.041.
Setting [7] is: arabinose 100000 nM, raw OD600 reference: median of DMSO wells 0.201, cell-free background 0.041.
Where [8] appears, read: arabinose 1000000 nM, raw OD600 reference: median of DMSO wells 0.193, cell-free background 0.041.
[9] abbreviates: arabinose 10000000 nM, raw OD600 reference: median of DMSO wells 0.146, cell-free background 0.041.
Where [10] appears, read: arabinose induction (level): High, raw OD600 reference: median of DMSO wells 0.331, cell-free background 0.041.
[11] abbreviates: arabinose induction (level): Low, raw OD600 reference: median of DMSO wells 0.417, cell-free background 0.041.
Setting [12] is: arabinose induction (level): High, raw OD600 reference: median of DMSO wells […], cell-free background 0.041.
[13] abbreviates: arabinose induction (level): Low, raw OD600 reference: median of DMSO wells 0.227, cell-free background 0.041.
The mark [14] stands for this setting: arabinose 100 nM, raw OD600 reference: median of DMSO wells 0.413, cell-free background 0.052.
Where [15] appears, read: arabinose 10000000 nM, raw OD600 reference: median of DMSO wells […], cell-free background 0.052.

Consider `O=C(O)Cc1sc(-c2ccccc2)nc1-c1ccc(Cl)cc1` [Fentiazac], for which the growth in experiment [1] was 0.168 ± 0.0065; in the experiment on E. coli TESEC Mtb Alr [2] (setting [5]), 0.17 ± 0.0076; with E. coli TESEC Mtb Alr [2] (setting [6]) it was 0.137 ± 0.0036; in the experiment with E. coli TESEC Mtb Alr [2] (setting [7]), 0.165 ± 0.0017; in the experiment with E. coli TESEC Mtb Alr [2] (setting [8]), 0.152 ± 0.0063; with E. coli TESEC Mtb Alr [2] (setting [9]), 0.158 ± 0.0089. Moreover, the growth in the experiment with E. coli TESEC Mtb Asd (setting [10]) is 0.189 ± 0.0056; in the experiment with E. coli TESEC Mtb Asd (setting [11]) it was 0.187 ± 0.018; in the experiment with E. coli TESEC Mtb DapB (setting [12]), 0.206 ± 0.012; with E. coli TESEC Mtb DapB (setting [13]), 0.223 ± 0.029; in experiment [3], 0.286 ± 0.012; in the experiment on E. coli TESEC Mtb Alr [4] (setting [14]), 0.141 ± 0.064. In the experiment with E. coli TESEC Mtb Alr [4] (setting [15]), this compound registered a growth of 0.14 ± 0.033.

In the case of `C[C@@H]1NC(=O)NC1=O` [Methylhydantoin-5-(L)], the growth in experiment [1] was determined as 0.236 ± 0.0048; with E. coli TESEC Mtb Alr [2] (setting [5]), 0.292 ± 0.012; with E. coli TESEC Mtb Alr [2] (setting [6]), 0.274 ± 0.005; with E. coli TESEC Mtb Alr [2] (setting [7]), 0.182 ± 0.017; in the experiment on E. coli TESEC Mtb Alr [2] (setting [8]) it was 0.186 ± 0.0047; in the experiment with E. coli TESEC Mtb Alr [2] (setting [9]), 0.1457 ± 0.0013. The growth was 0.427 ± 0.024 in the experiment with E. coli TESEC Mtb Asd (setting [10]); 0.44 ± 0.036 in the experiment on E. coli TESEC Mtb Asd (setting [11]); 0.192 ± 0.013 with E. coli TESEC Mtb DapB (setting [12]); 0.245 ± 0.022 in the experiment with E. coli TESEC Mtb DapB (setting [13]); 0.49 ± 0.056 in experiment [3]; 0.411 ± 0.016 with E. coli TESEC Mtb Alr [4] (setting [14]). In addition, the growth in the experiment with E. coli TESEC Mtb Alr [4] (setting [15]) stood at 0.352 ± 0.014.

Consider `CCCCOc1cc(C(=O)NCCN(CC)CC)c2ccccc2n1` [Dibucaine], for which the growth in experiment [1] is 0.216 ± 0.016; with E. coli TESEC Mtb Alr [2] (setting [5]), 0.281 ± 0.0065; with E. coli TESEC Mtb Alr [2] (setting [6]), 0.26283 ± 0.00023; with E. coli TESEC Mtb Alr [2] (setting [7]) it was 0.208 ± 0.0075; in the experiment with E. coli TESEC Mtb Alr [2] (setting [8]) it was 0.154 ± 0.0091; in the experiment on E. coli TESEC Mtb Alr [2] (setting [9]), 0.174 ± 0.0038. The growth in the experiment with E. coli TESEC Mtb Asd (setting [10]) turned out to be 0.239 ± 0.058; with E. coli TESEC Mtb Asd (setting [11]) it was 0.3947 ± 0.0033; with E. coli TESEC Mtb DapB (setting [12]) it was 0.184 ± 0.016; with E. coli TESEC Mtb DapB (setting [13]) it was 0.25 ± 0.025; in experiment [3] it was 0.452 ± 0.017; in the experiment on E. coli TESEC Mtb Alr [4] (setting [14]), 0.415 ± 0.0019. In the experiment with E. coli TESEC Mtb Alr [4] (setting [15]), this compound showed a growth of 0.321 ± 0.025.

Take `Cn1c(=O)c2c(ncn2CCO)n(C)c1=O` [Etofylline]: the growth is 0.254 ± 0.003 in experiment [1]; 0.283 ± 0.0029 in the experiment with E. coli TESEC Mtb Alr [2] (setting [5]); 0.276 ± 0.016 with E. coli TESEC Mtb Alr [2] (setting [6]); 0.228 ± 0.011 in the experiment on E. coli TESEC Mtb Alr [2] (setting [7]); 0.195 ± 0.0066 in the experiment with E. coli TESEC Mtb Alr [2] (setting [8]); 0.145 ± 0.0023 in the experiment on E. coli TESEC Mtb Alr [2] (setting [9]). Also, the growth with E. coli TESEC Mtb Asd (setting [10]) worked out at 0.396 ± 0.053; in the experiment with E. coli TESEC Mtb Asd (setting [11]) it was 0.425 ± 0.033; in the experiment on E. coli TESEC Mtb DapB (setting [12]) it was 0.192 ± 0.0028; in the experiment with E. coli TESEC Mtb DapB (setting [13]), 0.264 ± 0.098; in experiment [3] it was 0.509 ± 0.055; in the experiment on E. coli TESEC Mtb Alr [4] (setting [14]), 0.414 ± 0.0083. This compound came in with a growth in the experiment on E. coli TESEC Mtb Alr [4] (setting [15]) of 0.349 ± 0.0046.

Turning to `CNC(C)CCC=C(C)C` (stereo unspecified) [Isometheptene mucate], the growth is 0.259 ± 0.012 in experiment [1]; 0.314 ± 0.0099 in the experiment on E. coli TESEC Mtb Alr [2] (setting [5]); 0.266 ± 0.011 in the experiment on E. coli TESEC Mtb Alr [2] (setting [6]); 0.21 ± 0.025 in the experiment with E. coli TESEC Mtb Alr [2] (setting [7]); 0.177 ± 0.0051 in the experiment with E. coli TESEC Mtb Alr [2] (setting [8]); 0.1478 ± 0.0012 in the experiment on E. coli TESEC Mtb Alr [2] (setting [9]). The growth was determined as 0.228 ± 0.035 with E. coli TESEC Mtb Asd (setting [10]); 0.397 ± 0.096 in the experiment on E. coli TESEC Mtb Asd (setting [11]); 0.22 ± 0.0027 in the experiment on E. coli TESEC Mtb DapB (setting [12]); 0.246 ± 0.018 in the experiment on E. coli TESEC Mtb DapB (setting [13]); 0.51 ± 0.055 in experiment [3]; 0.405 ± 0.017 in the experiment on E. coli TESEC Mtb Alr [4] (setting [14]). Also, the growth in the experiment with E. coli TESEC Mtb Alr [4] (setting [15]) turned out to be 0.314 ± 0.02.

On to `CN(C)CCOC(c1ccc(Cl)cc1)c1ccccn1` (stereo unspecified) [Carbinoxamine maleate salt], for which the growth is 0.2081 ± 0.00038 in experiment [1]; 0.297 ± 0.017 in the experiment on E. coli TESEC Mtb Alr [2] (setting [5]); 0.265 ± 0.006 in the experiment on E. coli TESEC Mtb Alr [2] (setting [6]); 0.196 ± 0.034 in the experiment on E. coli TESEC Mtb Alr [2] (setting [7]); 0.187 ± 0.018 in the experiment with E. coli TESEC Mtb Alr [2] (setting [8]); 0.13 ± 0.011 with E. coli TESEC Mtb Alr [2] (setting [9]). Also, the growth in the experiment on E. coli TESEC Mtb Asd (setting [10]) turned out to be 0.259 ± 0.023; with E. coli TESEC Mtb Asd (setting [11]) it was 0.44 ± 0.01; with E. coli TESEC Mtb DapB (setting [12]) it was 0.193 ± 0.01; with E. coli TESEC Mtb DapB (setting [13]), 0.23 ± 0.016; in experiment [3], 0.438 ± 0.022; in the experiment on E. coli TESEC Mtb Alr [4] (setting [14]), 0.393 ± 0.015. Further, the growth with E. coli TESEC Mtb Alr [4] (setting [15]) is 0.332 ± 0.021.

As for `N=C(N)c1ccc(OCCCCCOc2ccc(C(=N)N)cc2)cc1` [Pentamidine isethionate], the growth worked out at 0.0725 ± 0.0026 in experiment [1]; 0.0837 ± 0.0024 with E. coli TESEC Mtb Alr [2] (setting [5]); 0.0536 ± 0.0012 with E. coli TESEC Mtb Alr [2] (setting [6]); 0.0903 ± 0.001 in the experiment with E. coli TESEC Mtb Alr [2] (setting [7]); 0.0538 ± 0.0022 with E. coli TESEC Mtb Alr [2] (setting [8]); 0.095 ± 0.001 with E. coli TESEC Mtb Alr [2] (setting [9]). The growth in the experiment with E. coli TESEC Mtb Asd (setting [10]) is 0.0804 ± 0.013; with E. coli TESEC Mtb Asd (setting [11]), 0.0745 ± 0.01; in the experiment with E. coli TESEC Mtb DapB (setting [12]) it was 0.224 ± 0.008; in the experiment with E. coli TESEC Mtb DapB (setting [13]), 0.0531 ± 0.0065; in experiment [3], 0.194 ± 0.068; in the experiment on E. coli TESEC Mtb Alr [4] (setting [14]) it was 0.28 ± 0.16. In addition, the growth with E. coli TESEC Mtb Alr [4] (setting [15]) came out at 0.0605 ± 0.0026.
